Measurements reported in PubChem BioAssay (Tox21).
Values without a mark were called inactive. Where a call stands in place of a potency, no number is given. Activity calls are given as the source filed them. Calls come from the whole dose curve.

These compounds were tested against Estrogen receptor (Homo sapiens) (UniProt P03372) (assay: qHTS assay to identify small molecule agonists of the estrogen receptor alpha (ER-alpha) signaling pathway in the presence of an antagonist (AID 1259383; note: nearly all actives have a fitted effect of over 15% in size; for activation: top concentration of the series differs between compounds)). Details: VM7Luc4E2 cells, ERE-luciferase, +ICI-182,780, 22 h; series mostly up to 92.4 µM.
Description: National Center for Advancing Translational Sciences [NCATS] NIH Chemical Genomics Center [NCGC] U.S. Environmental Protection Agency [EPA] National Institutes of Environmental Health Sciences [NIEHS] National Toxicology Program [NTP] Assay overview: Estrogen receptor (ER), a member of nuclear hormone receptor plays an important role in development, metabolic homeostasis and reproduction. Two subtypes of ER, ER-alpha and ER-beta, have similar expression patterns with some uniqueness in both types. Endocrine disrupting chemicals (EDCs) and their interactions with steroid hormone receptors like ER causes disruption of normal endocrine function. Therefore, it is important to understand the effect of environmental chemicals in ER signaling pathway. For identifying ER agonists, VM7Luc4E2 cell line has been used in the current assay. VM7Luc4E2 cell line (provided by Denison MS, University of California) endogenously expresses full-length ER-alpha and is stably transfected with a plasmid containing four estrogen responsive elements (ERE) upstream of a luciferase reporter gene. This current screening for measuring luciferase reporter gene activity using VM7Luc4E2 cells against Tox21 10K library collection is a confirmation study on agonist mode screening in presence of ER-antagonist (ICI-182,780) at 10.0nM final concentration.
Assay Protocol Summary: VM7Luc4E2 cells were cultured in phenol red free assay medium containing 10% charcoal stripped FBS for 5 days prior to the assay. The cells were dispensed at 4,000 cells in 4uL of assay medium per well into white wall/solid-bottom 1536-well plates (Corning Life Sciences, Corning, NY) using a Multidrop Combi (Thermo Fisher Scientific Inc., Waltham, MA) dispenser. After the assay plates were incubated at 37C and 5% CO2 for 24hr, 1uL of 10.0nM (final concentration) ICI-182,780 or assay buffer was added using two separate tips of Flying Reagent Dispenser (FRD, Aurora Discovery, San Diego, CA). Then 23nL of compounds dissolved in DMSO at 15 concentrations and positive controls or DMSO only was transferred to the assay plates by a Pintool station (Wako, San Diego, CA). The assay plates were incubated at 37C and 5% CO2 for 22hr. For luciferase read, 4uL/well ONE-Glo reagent (Promega Corporation, Madison, WI) was added to each well using FRD and after 30min incubation at room temperature, luminescence signal was measured on ViewLux plate reader (PerkinElmer, Shelton, CT).
Potency is the fitted concentration of half-maximal effect.

Chain of Estrogen receptor (Homo sapiens) (P03372 whole entry, looked up): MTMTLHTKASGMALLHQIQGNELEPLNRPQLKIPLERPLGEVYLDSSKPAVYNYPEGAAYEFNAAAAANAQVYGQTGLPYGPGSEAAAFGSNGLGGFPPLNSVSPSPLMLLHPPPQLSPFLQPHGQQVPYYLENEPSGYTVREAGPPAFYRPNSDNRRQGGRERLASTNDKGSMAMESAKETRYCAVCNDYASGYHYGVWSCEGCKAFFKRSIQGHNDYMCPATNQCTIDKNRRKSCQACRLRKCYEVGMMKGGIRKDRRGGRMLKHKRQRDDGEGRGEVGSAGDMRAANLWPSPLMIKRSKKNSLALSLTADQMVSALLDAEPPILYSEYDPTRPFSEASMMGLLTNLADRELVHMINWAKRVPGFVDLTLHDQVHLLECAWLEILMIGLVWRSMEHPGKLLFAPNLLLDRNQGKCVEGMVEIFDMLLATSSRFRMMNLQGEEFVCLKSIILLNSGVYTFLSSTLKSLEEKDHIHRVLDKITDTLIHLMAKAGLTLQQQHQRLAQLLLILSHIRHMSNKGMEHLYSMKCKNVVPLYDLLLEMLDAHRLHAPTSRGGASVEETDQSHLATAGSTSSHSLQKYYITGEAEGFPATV

Compound | Potency | activation
CCCCCCCCCCCCCCC[C@H](O)[C@@H](N)CO | inactive | 
CC1CC(=O)NN=C1c1ccc(NCC(C)(C)NCC(O)COc2cc(Cl)ccc2C#N)cc1 (stereo not given) | inactive | 
CCCOC(=O)c1ccc(N)cc1 | inactive | 
COCc1c(C(C)C)nc(C(C)C)c(/C=C/[C@@H](O)C[C@@H](O)CC(=O)O)c1-c1ccc(F)cc1 | inactive | 
CC(C)c1nnc2ccc(-c3ocnc3-c3cc(F)ccc3F)cn12 | inactive | 
CN1CCCN=C1/C=C/c1cccs1 | inactive | 
CC(C)(C)C(=O)C(Oc1ccc(Cl)cc1)n1ccnc1 (stereo not given) | inactive | 
CCCC(=O)O[C@]1(C(=O)COC(=O)CC)CC[C@H]2[C@@H]3CCC4=CC(=O)CC[C@]4(C)[C@H]3[C@@H](O)C[C@@]21C |  | 0.91% [at 19 µM]
Cn1c(=O)c2c(ncn2CC(=O)O)n(C)c1=O | inactive | 
Nc1nc(Cl)nc2c1ncn2[C@@H]1O[C@H](CO)[C@@H](O)[C@@H]1F | inactive | 
Nc1ccc(C(=O)OCCCOC(=O)c2ccc(N)cc2)cc1 | inactive | 
CCOc1cc(N)c(Cl)cc1C(=O)NCC1CN(Cc2ccc(F)cc2)CCO1 (stereo not given) | inactive | 
CC1=CC(O)CC(C)(C)C1 (stereo not given) | inactive | 
CC#N | inactive | 
CO[C@H]1C=CO[C@@]2(C)Oc3c(C)c(O)c4c(O)c(c5c(c4c3C2=O)=NC2(CCN(CC(C)C)CC2)N=5)NC(=O)/C(C)=C\C=C/[C@H](C)[C@H](O)[C@@H](C)[C@@H](O)[C@@H](C)[C@H](OC(C)=O)[C@@H]1C | inactive | 
NC(=O)N(O)[C@@H]1COc2cc(OCc3ccccc3)ccc21 | inactive | 
CN1CCN(c2c(F)cc3c(=O)c(C(=O)O)cn4c3c2OCN4C)CC1 |  | -0.999% [at 19 µM]
Cc1ccnc2ccccc12 | inactive | 
CCCOc1ccc(S(=O)(=O)N2CCN(CC)CC2)cc1-c1nc2c(CC)n(Cc3ccccn3)nc2c(=O)[nH]1 | inactive | 
CC1CN(c2cc3c(cc2F)c(=O)c(C(=O)O)cn3-c2ccc(F)cc2F)CCN1 (stereo not given) |  | 0.293% [at 8.39 µM]

Compound | Potency | activation
O=C(O)c1cccnc1C(=O)O | inactive | 
Nc1ccc(S(=O)(=O)O)cc1 | inactive | 
CC(=O)N(c1onc(C)c1C)S(=O)(=O)c1ccc(N)cc1 | inactive | 
CC(C)C(=O)O | inactive | 
CC(=O)Nc1ccc(N)cc1 | inactive | 
CCC(=O)Oc1ccc(/C(CC)=C(\CC)c2ccc(OC(=O)CC)cc2)cc1 | 5.4 nM (active) | 
CC(=O)OCC(=O)[C@@]12OC(C)(C)O[C@@H]1C[C@H]1[C@@H]3C[C@H](F)C4=CC(=O)C=C[C@]4(C)[C@@]3(F)[C@@H](O)C[C@@]12C | inactive | 
Cc1ccc(S)cc1 | inactive | 
CCCc1c(OCCCOc2ccc(OCC(=O)O)cc2)ccc(C(C)=O)c1O | inactive | 
CN1Cc2cc(C(=O)N3CCC(C4CCNCC4)CC3)ccc2N[C@@H](CC(=O)O)C1=O | inactive | 
COc1cc2c(cc1OC)-c1cc(=Nc3c(C)cc(C)cc3C)n(C)c(=O)n1CC2 | inactive | 
CCOC(=O)OCC | inactive | 
Cc1oc(C)c(C(=O)Nc2ccccc2)c1C | inactive | 
CCCCCCCCCOC(C)=O | inactive | 
OC/C(Br)=C(\Br)CO | inactive | 
CC(CCO)CCc1ccccc1 (stereo not given) | inactive | 
Cc1ccc(S(=O)(=O)NC2CCCCC2)cc1 | inactive | 
C=CCOC(=O)/C=C\C(=O)OCC=C | inactive | 
COc1ccc([C@@H]2Sc3ccccc3NC(=O)[C@@H]2O)cc1 | inactive | 
ON(Cc1ccccc1)Cc1ccccc1 | inactive | 
